Measured values taken from PubChem BioAssay (NCI).
This is part of a sample that, as a whole, favours compounds with a hit. Of some 79,000 tested, about 15% had one in any assay. A number with no mark means an inactive call. The source made the active and inactive calls. Cut-off read from the data, not from the text of the source: active = growth inhibition above about 70%; inactive = the rest. Where a SMILES comes first, the peptide text is derived from it. The star is where a group is joined. Cbz = O=C(OCc1ccccc1)*; Boc = CC(C)(C)OC(=O)*; OSu = O=C1CCC(=O)N1O*; Bn = c1ccc(C*)cc1

Assays:
[1] = NCI Yeast Anticancer Drug Screen. Data for the rad50 strain (AID 155);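 note: 0% = growth of vehicle-only cultures of the same strain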; details: S. cerevisiae rad50 strain growth inhibition, active compounds read high
Method in brief: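 DNA repair mutant yeast, compound exposure, growth read-out; inhibition is taken relative to vehicle.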

[2] = NCI Yeast Anticancer Drug Screen. Data for the mec2-1 strain (AID 157); details: S. cerevisiae mec2-1 strain, active compounds read high
Method in brief: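 Growth inhibition is read against vehicle-treated controls after compound exposure of the mec2-1 yeast strain, which is defective in DNA damage repair or cell cycle control.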

[3] = NCI Yeast Anticancer Drug Screen. Data for the sgs1 mgt1 strain (AID 161);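 note: 0% = growth of cultures given vehicle only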; details: S. cerevisiae sgs1 mgt1 strain, active compounds read high
Method in brief: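 This yeast growth screen uses a strain with defined DNA-repair lesions; compound-treated growth is compared with vehicle-treated growth.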

[4] = NCI Yeast Anticancer Drug Screen. Data for the cln2 rad14 strain (AID 165);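 note: 0% = growth equal to vehicle treated cultures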; details: S. cerevisiae cln2 rad14 strain, active compounds read high
Method in brief: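 Growth inhibition, relative to vehicle-treated controls, is the read-out. The test organism is a yeast strain with defined genetic alterations, cln2 rad14.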

[5] = NCI Yeast Anticancer Drug Screen. Data for the bub3 strain (AID 167); details: S. cerevisiae bub3 mutant strain, active compounds read high
Method in brief: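 In this screen, a yeast mutant lacking normal mitotic checkpoint function is challenged with compound. Relative growth versus vehicle gives the inhibition value.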

[6] = NCI Yeast Anticancer Drug Screen. Data for the mlh1 rad18 strain (AID 175); details: S. cerevisiae mlh1 rad18 strain growth inhibition, active compounds read high
Method in brief: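 Cells of a genetically altered yeast strain, deficient in DNA damage repair, were treated with compound. Their growth was then compared with that of vehicle-treated cultures to give inhibition.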

[7] = at 5.0 µM (retest, dose inferred, filed as 0.5)
[8] = at 50.0 µM (retest, dose inferred, filed as 5.0)

Row | Structure (SMILES) | growth inhibition [1, 7] | growth inhibition [1, 8] | growth inhibition ([1]; at 50.0 µM) | growth inhibition [2, 7] | growth inhibition [2, 8] | growth inhibition ([2]; at 50.0 µM) | growth inhibition [3, 7] | growth inhibition [3, 8] | growth inhibition ([3]; at 50.0 µM) | growth inhibition [4, 7] | growth inhibition [4, 8] | growth inhibition ([4]; at 50.0 µM) | growth inhibition [5, 7] | growth inhibition [5, 8] | growth inhibition ([5]; at 50.0 µM) | growth inhibition [6, 7] | growth inhibition [6, 8] | growth inhibition ([6]; at 50.0 µM)
1 | Cc1ccc(S(=O)(=O)OCC(/C=N/NC(N)=O)OCOC(C)/C=N/NC(N)=O)cc1 (configuration not stated) | -2% | -7% | 14.8% | 0% | -5% | 99.2% (active) | -4% | -8% | 1.95% | 1% | -8% | 46.8% | 1% | -2% | -1.4% | 1% | -3% | 19.1%
2 | CC(C)(C)OC(=O)NC(Cc1ccc(OCc2ccccc2)cc1)C(=O)NC(CCCCNC(=O)OCc1ccccc1)C(=O)ON1C(=O)CCC1=O (configuration not stated) (Boc-Tyr(Bn)-Lys(Cbz)-OSu; configuration not given here) | 47% | 73% (active) | 64.2% | 31% | 66% | 48.5% | 40% | 64% | 38.9% | 31% | 50% | 55.5% | 37% | 70% (active) | 62.5% | 51% | 83% (active) | 57%
3 | Cc1ccc2c(c1)C1(SC(C)C(=O)N1c1ccc(Cl)cc1)C(=O)N2CN1CCOCC1 (configuration not stated) | 5% | 98% (active) | 18.6% | -4% | 97% (active) | 5.5% | -3% | 95% (active) | 0.4% | -4% | 92% (active) | -17.3% | 11% | 97% (active) | 16% | 11% | 98% (active) | 29.9%
4 | CCCCCCCCCCCCCCCCCC(=O)Nc1ccn(C2OC(CO)C(O)C2O)c(=O)n1 (configuration not stated) | 19% | 4% | 75.2% (active) | 9% | 15% | 83.6% (active) | 43% | 41% | 67.8% | 40% | 45% | 80.2% (active) | 48% | 43% | 82.3% (active) | 15% | 4% | 82.8% (active)
5 | Cc1ccc2c(c1)-c1cc(C)ccc1C2(O)c1ccccc1 | 3% | 83% (active) | 99% (active) | 14% | 66% | 97.9% (active) | 6% | 89% (active) | 93.7% (active) | -7% | 79% (active) | 97.2% (active) | 3% | 95% (active) | 96.7% (active) | -6% | 95% (active) | 99.2% (active)
6 | N#CC1C(=O)NC(=O)C(C#N)C1c1c(Cl)cccc1Cl (configuration not stated) | 5% | 72% (active) | 96.2% (active) | 1% | 55% | 92.5% (active) | 4% | 91% (active) | 94% (active) | 8% | 28% | 48.1% | -7% | 74% (active) | 91% (active) | 1% | 93% (active) | 94.7% (active)
7 | CN(C)CCOC1(CC2CCCCC2)CCC(C(C)(C)C)CC1 (configuration not stated) | -9% | 100% (active) | 99% (active) | -17% | 99% (active) | 99% (active) | -6% | 99% (active) | 99.4% (active) | 11% | 100% (active) | 99.5% (active) | -1% | 100% (active) | 98.9% (active) | 14% | 100% (active) | 99.3% (active)
8 | Cc1cc(Cc2ccccc2Cl)ccc1O | -3% | 99% (active) | 99.2% (active) | -9% | 100% (active) | 99.6% (active) | -3% | 99% (active) | 99.5% (active) | -17% | 99% (active) | 99% (active) | -6% | 98% (active) | 99.4% (active) | -4% | 100% (active) | 95.5% (active)
9 | O=C1C(Cl)=C(Nc2ccc(S(=O)(=O)Nc3ccccn3)cc2)C(=O)c2ccccc21 | 99% (active) | 99% (active) | 99.3% (active) | 99% (active) | 99% (active) | 99.3% (active) | 96% (active) | 99% (active) | 99.2% (active) | 95% (active) | 99% (active) | 99.2% (active) | 99% (active) | 99% (active) | 98.7% (active) | 90% (active) | 99% (active) | 99.2% (active)
